Reference: the supplement of paper PMC9135407
“And” between values parts separate entries of the source, which are not always exact repeats. Equal entries are not always repeated. Structures can show the parent of a compound that is named as a salt. In all, about 5,800 compounds went through this assay and about 620 (11%) showed activity. The sample holds actives, similar compounds and a random draw of the others, so the mix is not that of the screen.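 How the source made its calls: active = score above a cut-off or among the top three wells of a plate; in these data no inactive exceeds 0.85.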

Test system: primary human hepatic stellate cells (donor 1)
Test: scaled lipid accumulation score (0 = DMSO-like, 1 = nortriptyline-like); higher = stronger HSC inactivation (lipid re-accumulation), active = hit call of the paper
Settings: 48 h
[1] = library stock concentration: 80 uM
[2] = library stock concentration: 400 uM
[3] = library stock concentration: 2 mM
[4] = library stock concentration: 3.33 mM
[5] = library stock concentration: 10 mM
[6] = library stock concentration: 1 mM
[7] = library stock concentration: 6.3 mM
[8] = library stock concentration: 6.2 mM

`COc1ccc2nc3n[nH]c(C)c3c(NCCOCCO)c2c1` was tested, and the “scaled lipid accumulation score” value [1] was ≤ -0.001 (inactive), the “scaled lipid accumulation score” value [2] was ≤ -0.001 (inactive) and the “scaled lipid accumulation score” value [3] was ≤ -0.001 (inactive). For the same compound, the “scaled lipid accumulation score” value [4] was 0.203 (inactive) and the “scaled lipid accumulation score” value [5] was 0.021 (inactive).
In the case of `COc1ccc(-c2ccc3ncc4c(c3c2)n(-c2ccc(N3CCNCC3)c(C(F)(F)F)c2)c(=O)n4C)cn1.O=C(O)/C=C\C(=O)O`, the “scaled lipid accumulation score” value [2] is reported as 0.909 (active).
With `COc1ccc(-c2ccc3ncc4c(c3c2)n(-c2ccc(N3CCNCC3)c(C(F)(F)F)c2)c(=O)n4C)cn1` the “scaled lipid accumulation score” value [1] was 0.133 (inactive), the “scaled lipid accumulation score” value [3] was 0.546 (inactive) and the “scaled lipid accumulation score” value [4] was 0.237 (inactive). For the same compound, the “scaled lipid accumulation score” value [5] was ≤ 0 (inactive) and 0.223 (inactive).
With `COc1cc(OC)cc(-c2ccc3ncc4ccc(=O)n(-c5ccc(N6CCNCC6)c(C(F)(F)F)c5)c4c3c2)c1` the “scaled lipid accumulation score” value [1] was 0.045 (inactive), the “scaled lipid accumulation score” value [2] was 0.305 (inactive) and the “scaled lipid accumulation score” value [3] was 0.652 (inactive). For the same compound, the “scaled lipid accumulation score” value [5] was 0.426 (inactive).
For `S=c1[nH]c(-c2ccccc2)cn1-c1ccccc1`, the “scaled lipid accumulation score” value [5] was ≤ -0.07 (inactive).
In the case of `Nc1c2c(nc3c1CCC3)CCCC2`, the “scaled lipid accumulation score” value [5] is reported as ≤ 0 (inactive).
`CCCCCCCCCCCCCCCCOC[C@H](COP(=O)([O-])OCC[N+](C)(C)C)OC(=O)CCCCCCCC(=O)O` [Azelaoyl PAF] was tested, and the “scaled lipid accumulation score” value [6] was ≤ 0 (inactive).
`CCN(CC)C(C)CN1c2ccccc2Sc2ccccc21` (stereo not drawn) [Ethopropazine hydrochloride] was tested, and the “scaled lipid accumulation score” value was 0.644 (inactive), the “scaled lipid accumulation score” value (library stock concentration: 5.7 mM) was 0.667 (inactive) and the “scaled lipid accumulation score” value [5] was 0.301 (inactive) and 0.673 (inactive).
`CC(CN1c2ccccc2Sc2ccccc21)N(C)C` (stereo not drawn) [Promethazine HCl] was tested, and the “scaled lipid accumulation score” value [4] was ≤ 0 (inactive), the “scaled lipid accumulation score” value (library stock concentration: 7 mM) was 0.609 (inactive) and the “scaled lipid accumulation score” value [5] was 0.62 (inactive).
In the case of `CC(CN1c2ccccc2Sc2ccccc21)N(C)C` (stereo not drawn) [Phenergan], the “scaled lipid accumulation score” value [5] is reported as 0.649 (inactive).
`CC(CN1c2ccccc2Sc2ccccc21)N(C)C.Cl` (stereo not drawn) [Promethazine hydrochloride] was tested, and the “scaled lipid accumulation score” value [5] was 0.888 (active).
`CN(C)CCCN1c2ccccc2Sc2ccc(Cl)cc21` [Chlorpromazine HCl] was tested, and the “scaled lipid accumulation score” value [4] was 0.38 (inactive) and the “scaled lipid accumulation score” value [7] was 0.53 (inactive).
`CN(C)CCCN1c2ccccc2Sc2ccc(Cl)cc21` was tested, and the “scaled lipid accumulation score” value [5] was 0.711 (inactive).
In the case of `CN(C)CCCN1c2ccccc2Sc2ccccc21.Cl` [Promazine hydrochloride], the “scaled lipid accumulation score” value [5] is reported as 0.923 (active).
For `CN(C)CCCN1c2ccccc2Sc2ccc(Cl)cc21` [Chlorpromazine] [listing 1 of 2 here], the “scaled lipid accumulation score” value [5] was 0.466 (inactive).
In the case of `CN(C)CCCN1c2ccccc2Sc2ccc(Cl)cc21` [Chlorpromazine] [listing 2 of 2 here], the “scaled lipid accumulation score” value [7] is reported as 1.09 (active).
For `CC(CN1c2ccccc2Sc2ccccc21)N(C)C` (stereo not drawn) [Promethazine hydrochloride], the “scaled lipid accumulation score” value was 0.571 (inactive), the “scaled lipid accumulation score” value [8] was 0.655 (inactive) and the “scaled lipid accumulation score” value [5] was 0.748 (inactive).
In the case of `CN(C)CCCN1c2ccccc2Sc2ccc(Cl)cc21` [Chlorpromazine hydrochloride], the “scaled lipid accumulation score” value is reported as 0.717 (inactive) and the “scaled lipid accumulation score” value [5] is reported as 0.259 (inactive).
For `CN(C)CCCN1c2ccccc2Sc2ccccc21` [Promazine hydrochloride], the “scaled lipid accumulation score” value was 0.365 (inactive), the “scaled lipid accumulation score” value [8] was 0.834 (inactive) and the “scaled lipid accumulation score” value [5] was 0.324 (inactive).
With `CN(C)CCCN1c2ccccc2Sc2ccc(Cl)cc21.Cl` [Chlorpromazine HCl] the “scaled lipid accumulation score” value [5] was 0.833 (active).
For `CCCCCC(O)C=CC1C(O)CC(O)C1CC=CCCCC(=O)OC` (stereo not drawn) [Prostaglandin F2.alpha. methyl ester], the “scaled lipid accumulation score” value [6] was ≤ 0 (inactive).
For `Nc1ncnc2c1nc(Br)n2[C@@H]1O[C@@H]2COP(=O)(O)O[C@H]2[C@H]1O` [8-Bromo-cAMP, sodium salt], the “scaled lipid accumulation score” value [5] was ≤ -0.006 (inactive).
`Nc1ncnc2c1nc(Br)n2[C@@H]1O[C@@H]2COP(=O)(O)O[C@H]2[C@H]1O` [8-Bromo-cAMP] was tested, and the “scaled lipid accumulation score” value (library stock concentration: 12.3 mM) was 0.137 (inactive).
For `CC(NC(=O)c1ccccc1/N=C/c1c(O)ccc2ccccc12)c1ccccc1` (stereo not drawn) [Sirtinol], the “scaled lipid accumulation score” value [4] was 0.008 (inactive) and the “scaled lipid accumulation score” value [5] was 0.024 (inactive) and ≤ -0.001 (inactive).
With `CCCCCCCCCCCCCCCCOC[C@H](COP(=O)([O-])OCC[N+](C)(C)C)OC` [2-O-methyl PAF C-16] the “scaled lipid accumulation score” value [6] was ≤ 0 (inactive).
With `CCCCC[C@H](O)/C=C/[C@H]1CC[C@H](O)[C@@H]1C/C=C\CCCC(=O)O` [11-deoxy Prostaglandin F2.alpha.] the “scaled lipid accumulation score” value [6] was ≤ 0 (inactive).
`CCCCCCC(=O)SC[C@H](COP(=O)([O-])OCC[N+](C)(C)C)SC(=O)CCCCCC` [1,2-bis(heptanoylthio) Glycerophosphocholine] was tested, and the “scaled lipid accumulation score” value [6] was ≤ 0 (inactive).
For `CNC(=O)[C@H](Cc1c[nH]c2ccccc12)NC(=O)[C@@H](CC(=O)NO)CC(C)C`, the “scaled lipid accumulation score” value (library stock concentration: 12.9 mM) was ≤ -0.009 (inactive).
In the case of `CNC(=O)[C@H](Cc1c[nH]c2ccccc12)NC(=O)[C@@H](CC(=O)NO)CC(C)C` [Ilomastat (GM6001, Galardin)], the “scaled lipid accumulation score” value [4] is reported as ≤ -0.009 (inactive) and the “scaled lipid accumulation score” value [5] is reported as ≤ 0 (inactive).
In the case of `NC(=O)N1c2ccccc2CC(O)c2ccccc21` (stereo not drawn) [Licarbazepine], the “scaled lipid accumulation score” value [5] is reported as 0.008 (inactive).
`O=c1c(O)c(-c2ccc(O)c(O)c2)oc2cc(O)c(O)c(O)c12` [Quercetagetin] was tested, and the “scaled lipid accumulation score” value [4] was ≤ 0 (inactive).
With `O=C(O)C(Cc1c[nH]c2ccccc12)N1C(=O)c2ccccc2C1=O` (stereo not drawn) the “scaled lipid accumulation score” value [1] was ≤ 0 (inactive), the “scaled lipid accumulation score” value [2] was ≤ 0 (inactive) and the “scaled lipid accumulation score” value [3] was ≤ 0 (inactive). The “scaled lipid accumulation score” value [4] was ≤ 0 (inactive) and the “scaled lipid accumulation score” value [5] was 0.017 (inactive) and ≤ 0 (inactive).
`C#CCOc1ccccc1CCCCCC(=O)NS(C)(=O)=O` was tested, and the “scaled lipid accumulation score” value [6] was 0.013 (inactive).
In the case of `O=C1CCc2ccc(OCCCCN3CCN(c4cccc(Cl)c4Cl)CC3)cc2N1`, the “scaled lipid accumulation score” value [5] is reported as 0.964 (active).
`O=C1CCc2cc(OCCCCc3nnnn3C3CCCCC3)ccc2N1` [Cilostazol] was tested, and the “scaled lipid accumulation score” value was ≤ 0 (inactive), the “scaled lipid accumulation score” value [4] was ≤ 0 (inactive) and the “scaled lipid accumulation score” value (library stock concentration: 5.4 mM) was ≤ 0 (inactive).
For `O=C1CCc2ccc(OCCCCN3CCN(c4cccc(Cl)c4Cl)CC3)cc2N1` [Aripiprazole], the “scaled lipid accumulation score” value [4] was ≤ 0 (inactive), the “scaled lipid accumulation score” value (library stock concentration: 4.5 mM) was 0.238 (inactive) and 0.464 (inactive) and the “scaled lipid accumulation score” value [5] was 0.827 (inactive).
In the case of `Cn1sc(=O)n(Cc2ccccc2)c1=O` [GSK-3b Inhibitor I], the “scaled lipid accumulation score” value [4] is reported as ≤ 0 (inactive).
For `Cc1ccc(NC2=CC(=O)c3sc(C)nc3C2=O)cc1` [Ryuvidine], the “scaled lipid accumulation score” value [5] was 0.904 (active).
`Cc1ccc(NC2=CC(=O)c3sc(C)nc3C2=O)cc1` [Cdk4 Inhibitor III] was tested, and the “scaled lipid accumulation score” value [4] was 0.942 (active).
With `O=C(O)[C@]1(Cc2cccc(Nc3nccs3)n2)CC[C@@H](Oc2cccc(Cl)c2F)CC1` the “scaled lipid accumulation score” value [4] was ≤ 0 (inactive) and the “scaled lipid accumulation score” value [5] was 0.039 (inactive).
For `CCC[C@H](NC(=O)[C@@H]1[C@H]2CCC[C@H]2CN1C(=O)[C@@H](NC(=O)[C@@H](NC(=O)c1cnccn1)C1CCCCC1)C(C)(C)C)C(=O)C(=O)NC1CC1` [Telaprevir (VX-950)], the “scaled lipid accumulation score” value [4] was ≤ 0 (inactive) and the “scaled lipid accumulation score” value [5] was ≤ 0 (inactive).
`CCCCCCCCCCCCCCCCOC[C@H](COP(=O)([O-])OCC[N+](C)(C)C)OC(=O)NC` [Methylcarbamyl PAF C-16] was tested, and the “scaled lipid accumulation score” value [6] was ≤ 0 (inactive).
With `O=C(O)CCC/C=C\C[C@H]1[C@@H](/C=C/[C@@H](O)CCc2ccccc2)[C@H](O)C[C@@H]1O` [8-iso-17-phenyl trinor Prostaglandin F2.alpha.] the “scaled lipid accumulation score” value [6] was ≤ 0 (inactive).
`O=C1CC2(CCCC2)CC(=O)N1CCCCNCC1COc2ccccc2O1` (stereo not drawn) was tested, and the “scaled lipid accumulation score” value [5] was 0.376 (inactive).
In the case of `CCN(CC)CCOC(=O)C(c1ccccc1)C1CCCCC1` (stereo not drawn) [Drofenine hydrochloride], the “scaled lipid accumulation score” value is reported as 0.317 (inactive) and the “scaled lipid accumulation score” value [5] is reported as 0.335 (inactive).
For `CNC(C)C(=O)NC(C(=O)N1CCCC1C(=O)NC(C(=O)NCCCCCCNC(=O)C(NC(=O)C1CCCN1C(=O)C(NC(=O)C(C)NC)C1CCCCC1)C(c1ccccc1)c1ccccc1)C(c1ccccc1)c1ccccc1)C1CCCCC1` (stereo not drawn), the “scaled lipid accumulation score” value [4] was 0.26 (inactive) and the “scaled lipid accumulation score” value [5] was 0.061 (inactive).
With `Cl.O=C(NCCCN1CCCCCC1)C(c1ccccc1)C1CCCCC1` (stereo not drawn) the “scaled lipid accumulation score” value [5] was 0.897 (active).
With `CN1CC(O)C(O)C(O)C1CO` (stereo not drawn) [N-Methyl-1-deoxynojirimycin] the “scaled lipid accumulation score” value [5] was ≤ -0.07 (inactive).
For `Cc1n[nH]c2ccc(-c3cncc(OC[C@@H](N)Cc4ccccc4)c3)cc12`, the “scaled lipid accumulation score” value [4] was 1.24 (active).
In the case of `Cc1[nH]nc2ccc(-c3cncc(OC[C@@H](N)Cc4ccccc4)c3)cc12`, the “scaled lipid accumulation score” value [5] is reported as 0.795 (inactive).
For `O=c1cnn([C@@H]2O[C@H](CO)[C@@H](O)[C@H]2O)c(=O)[nH]1`, the “scaled lipid accumulation score” value [5] was ≤ 0 (inactive).
`CNCCC(Oc1ccc(C(F)(F)F)cc1)c1ccccc1.Cl` (stereo not drawn) [Fluoxetine HCl] was tested, and the “scaled lipid accumulation score” value [4] was 0.709 (active) and the “scaled lipid accumulation score” value [5] was 1.02 (active).
For `CNCCC(Oc1ccc(C(F)(F)F)cc1)c1ccccc1.Cl` (stereo not drawn) [Fluoxetine hydrochloride], the “scaled lipid accumulation score” value [5] was 1.57 (active).
For `CNCCC(Oc1ccc(C(F)(F)F)cc1)c1ccccc1.Cl` (stereo not drawn), the “scaled lipid accumulation score” value [5] was 0.914 (active).
`CNCCC(Oc1ccc(C(F)(F)F)cc1)c1ccccc1.Cl` (stereo not drawn) [Fluoxetine] was tested, and the “scaled lipid accumulation score” value (library stock concentration: 5.8 mM) was 0.96 (active).
With `CCCCCCCCCCCCCCCC(=O)N[C@H](C)CO` [R-Palmitoyl-(1-methyl) Ethanolamide] the “scaled lipid accumulation score” value [6] was 0.031 (inactive).
In the case of `CCCCC[C@H](O)/C=C/[C@H]1[C@@H](O)CC(=O)[C@@H]1CCCCCCC(=O)O` [11.beta.-Prostaglandin E1], the “scaled lipid accumulation score” value [6] is reported as ≤ 0 (inactive).
With `COc1ccnc2[nH]cc(C(=O)C(=O)N3CCN(C(=O)c4ccccc4)C[C@H]3C)c12` the “scaled lipid accumulation score” value [4] was ≤ 0 (inactive) and the “scaled lipid accumulation score” value [5] was 0.019 (inactive).
`O=C(O)c1ccc(N2C(=O)C(=Cc3ccc(-c4ccc([N+](=O)[O-])cc4)o3)C=C2c2ccccc2)cc1` was tested, and the “scaled lipid accumulation score” value [4] was 0.129 (inactive) and the “scaled lipid accumulation score” value [5] was 0.284 (inactive).
With `Cc1nc(N)ncc1-c1nc(N2CCOCC2)c2sc(C(C)(C)O)cc2n1` the “scaled lipid accumulation score” value [2] was 0.092 (inactive), the “scaled lipid accumulation score” value [3] was ≤ -0.005 (inactive) and the “scaled lipid accumulation score” value [5] was ≤ -0.005 (inactive).
With `O=C(CCCCc1ccccc1)C(F)(F)C(F)(F)F` the “scaled lipid accumulation score” value [6] was ≤ 0 (inactive).
For `CC1CC(OC(=O)C(O)c2ccccc2)CC(C)(C)C1` (stereo not drawn), the “scaled lipid accumulation score” value [5] was 0.065 (inactive).
For `CC1CC(OC(=O)C(O)c2ccccc2)CC(C)(C)C1` (stereo not drawn) [Cyclandelate], the “scaled lipid accumulation score” value [4] was ≤ 0 (inactive) and the “scaled lipid accumulation score” value [5] was 0.196 (inactive).
